Laboratory results from the supplement of paper PMC3334620.
In all, about 33,000 sequences were measured (“E-score (-0.5 to 0.5)”: median about -0.053, highest 2% from about 0.37 on). For the sample, the highest values were picked, then their nearest neighbours and some sequences at random.

Each sequence was assayed against Hap1 (UniProt P0CE41) (assay: PBM E-score (8-mer binding enrichment) (E-score (-0.5 to 0.5)); higher = stronger / more preferred TF binding). Details: protein concentration: 200 nM; construct: GST-DNA-binding domain.
Sequence of UniProt P0CE41 (P0CE41 whole entry, the tested form may be a part): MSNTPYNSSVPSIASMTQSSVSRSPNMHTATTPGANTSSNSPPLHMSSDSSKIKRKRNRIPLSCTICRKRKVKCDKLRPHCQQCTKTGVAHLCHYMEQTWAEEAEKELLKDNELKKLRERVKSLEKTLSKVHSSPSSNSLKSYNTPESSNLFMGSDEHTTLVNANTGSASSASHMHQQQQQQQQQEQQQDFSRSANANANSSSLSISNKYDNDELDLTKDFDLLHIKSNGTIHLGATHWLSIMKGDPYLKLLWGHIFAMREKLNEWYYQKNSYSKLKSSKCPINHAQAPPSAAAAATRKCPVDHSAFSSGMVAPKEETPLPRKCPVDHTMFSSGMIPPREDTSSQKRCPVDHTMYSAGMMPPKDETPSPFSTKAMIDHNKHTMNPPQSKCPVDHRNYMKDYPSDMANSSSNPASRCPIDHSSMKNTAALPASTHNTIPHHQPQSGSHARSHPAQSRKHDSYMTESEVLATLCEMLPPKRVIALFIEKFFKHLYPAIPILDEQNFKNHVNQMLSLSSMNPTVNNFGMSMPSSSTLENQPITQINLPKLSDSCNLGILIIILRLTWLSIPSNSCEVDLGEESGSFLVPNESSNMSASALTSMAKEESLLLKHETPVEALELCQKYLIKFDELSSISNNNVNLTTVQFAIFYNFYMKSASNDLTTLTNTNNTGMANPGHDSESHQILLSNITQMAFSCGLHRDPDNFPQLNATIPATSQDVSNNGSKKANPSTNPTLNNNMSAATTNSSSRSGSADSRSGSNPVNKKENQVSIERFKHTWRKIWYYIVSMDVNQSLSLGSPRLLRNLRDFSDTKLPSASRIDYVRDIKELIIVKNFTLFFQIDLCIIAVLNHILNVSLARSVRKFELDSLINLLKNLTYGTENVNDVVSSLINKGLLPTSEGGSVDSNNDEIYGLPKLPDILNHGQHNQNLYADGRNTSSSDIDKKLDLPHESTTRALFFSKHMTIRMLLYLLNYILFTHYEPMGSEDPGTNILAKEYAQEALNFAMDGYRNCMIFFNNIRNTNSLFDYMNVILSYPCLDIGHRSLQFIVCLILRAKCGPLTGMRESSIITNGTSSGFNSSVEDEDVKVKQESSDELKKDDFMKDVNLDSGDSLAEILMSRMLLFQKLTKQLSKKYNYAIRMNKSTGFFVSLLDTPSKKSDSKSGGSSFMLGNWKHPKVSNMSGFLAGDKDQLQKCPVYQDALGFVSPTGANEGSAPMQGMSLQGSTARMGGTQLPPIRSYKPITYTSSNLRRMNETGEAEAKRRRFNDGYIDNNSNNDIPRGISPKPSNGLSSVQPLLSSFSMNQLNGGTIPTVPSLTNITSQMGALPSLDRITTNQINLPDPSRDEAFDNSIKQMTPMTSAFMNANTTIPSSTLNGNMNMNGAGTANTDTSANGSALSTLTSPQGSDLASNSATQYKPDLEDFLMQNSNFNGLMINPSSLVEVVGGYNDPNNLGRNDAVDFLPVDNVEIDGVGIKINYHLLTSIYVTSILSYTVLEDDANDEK
Method: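 Universal 'all 10-mer' protein binding microarrays (Agilent AMADID 015681) probed with GST-tagged S. cerevisiae TFs (full-length or DBD) made by in vitro transcription/translation (PURExpress), about 100-200 nM. Bound TF was detected with fluorescent anti-GST. Each ungapped 8-mer (which stands for itself and its reverse complement) is scored by the PBM enrichment score (E-score), a modified Wilcoxon-Mann-Whitney statistic from -0.5 to +0.5, computed with the Universal PBM Analysis Suite. Scale: above 0.35 generally sequence-specific binding.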

Row | Sequence | PBM E-score
1 | CGGCGCTC | 0.23
2 | TAAAGGCA | -0.0704
3 | TGACAGAA | -0.247
4 | ACTAGGTC | -0.0578
5 | GCCCCATA | -0.00491
6 | GCTCTACA | -0.124
7 | CTATTTCA | -0.0144
8 | TCCGGTCA | 0.385
9 | AGCATCCG | 0.215
10 | AACCCGGA | 0.371
11 | ACTCCGGG | 0.39
12 | AATCGGAA | 0.364
13 | GTTGCAAA | -0.0687
14 | CGTCCGCC | 0.281
15 | CGGACCCC | 0.233
16 | CCCGAGGA | 0.192
17 | TCCGGTAA | 0.442
18 | GCCCACTA | -0.137
19 | GATCTGCC | 0.03
20 | AGCTCGAC | -0.227
21 | TCCGAAAA | 0.393
22 | ATCGGAAA | 0.426
23 | AAGCTCCT | -0.0999
24 | ATGGACGA | 0.0824
25 | AACGGCCG | 0.405

Row | Sequence | PBM E-score
26 | CATCCCCG | 0.356
27 | CCTTGAGA | -0.0628
28 | TTCCGAAA | 0.363
29 | ACGGAAAA | 0.317
30 | TACCGGCA | 0.353
31 | ATACCGTA | 0.092
32 | GGTTCCGA | 0.279
33 | CCCGATTA | 0.197
34 | AAACCCCG | 0.438
35 | ACCGAAAA | 0.26
36 | CCCCCAAG | -0.195
37 | AAATCCTG | -0.118
38 | CCGGAGTA | 0.435
39 | ACGACCGA | 0.275
40 | GCCCGGCA | 0.25
41 | CGATATCA | 0.234
42 | CGCTGGGA | 0.0217
43 | GACCGATA | 0.434
44 | CATCCGAG | 0.265
45 | GCAGTAGA | -0.3
46 | ACTGTGCG | -0.13
47 | CGGCCTTA | 0.439
48 | AGGCGCCG | 0.0638
49 | AGATCGGC | 0.267
50 | AATGCCGA | 0.405

Row | Sequence | PBM E-score
51 | ACGATAGG | 0.0214
52 | ATACCTTA | -0.0965
53 | TGCAGACA | -0.233
54 | CACCCCGA | 0.229
55 | ATCCGAGA | 0.346
56 | AAGTCCTG | -0.0784
57 | ACTCCGAA | 0.397
58 | CGACCGAG | 0.371
59 | AATTGGAC | 0.0155
60 | ATTCGTAC | 0.00708
61 | CCCGTTAA | 0.297
62 | ACCTCGTA | -0.0139
63 | CAACTGGG | -0.122
64 | ATCGGAAG | 0.236
65 | AGCCCGGA | 0.39
66 | ACCGTGAA | 0.126
67 | CCCCGGAG | 0.393
68 | CGTGCACC | -0.0161
69 | ACAAGGCA | -0.133
70 | AACCGGCT | 0.252
71 | ACGGCTGG | 0.00715
72 | CCGCCGCA | 0.135
73 | CGGGAGAC | 0.216
74 | GTGCGAGA | -0.179
75 | AACCAACG | -0.104

Row | Sequence | PBM E-score
76 | AGATAAGC | -0.0608
77 | AAAATTAT | 0.122
78 | CCGGTGGA | 0.39
79 | ATTCCGGA | 0.432
80 | CCAGCGAA | -0.0597
81 | GATATATA | 0.198
82 | TGGATACA | -0.288
83 | ACATTCGC | 0.0143
84 | AATTCCGC | 0.336
85 | AACACCGC | 0.278
86 | CTGAGATC | -0.171
87 | GCCAGACC | 0.0912
88 | CCACTGGG | -0.145
89 | GGATATCC | 0.236
90 | CGGAGCAA | 0.394
91 | CCTTGGAG | -0.109
92 | CCCTCCGA | 0.253
93 | AATACGCG | 0.0739
94 | CAAATTGA | -0.173
95 | CTCCTAAC | -0.191
96 | CGCCGGGA | 0.317
97 | AGCAGCTG | -0.167
98 | GAGGCGGC | 0.0321
